Paper PMC12864922, “TDP-43 directly inhibits mRNA accumulation in neurites through modulation of mRNA stability”
In all, about 9,900 sequences were measured (“r (bound/input frequency ratio)”: median about 0.7, highest 2% from about 6.5 on). The sample holds the highest values, similar sequences and a random draw of the others, so the mix is not that of the screen.

B1: ENSMUSG00000034801.21|Sos2 (ssRNA)
RNA: GGGAGUUCUACAGUCCGACGAUCGCUUCGAUAUCCGCAUGCUAGCCCUCUCCACGGAUUCCACGCAGCUGUCACUUGCUCAGCUCCAGUCACAGCAGCCUUGCUCAUCUUCCAGCUCCUCCUGUCCCACCAAGGCAGAAUUCAAGCCCUCUCUUACCAAAGCUGCCACCAAAGACUUACAAACGGGAGCUUUCCCACCCGCCACUGUAUAGACUGCCUCUGCUGGAAAAUGCAGAAACUCCUCAAUGACCUUGGCCAUAUGUAGUCAUUGACACUGGAAUAGUAUUUGUAAAGGUUUUUAAUUCUCUUGCGGUCGCACUAGUGUGGAAUUCUCGGGUGUCAAGG
B2: ENSMUSG00000042529.183|Kcnj12 (ssRNA)
RNA: GGGAGUUCUACAGUCCGACGAUCGCUUCGAUAUCCGCAUGCUAGUUUAAUCUUUCCCUACUGCCCUAAGUCCACUCAUGAAGCUCCCCAGGCCCUUCUGAGAUUGCAGAGGCUGCUUGCUCAUAGCCAUGACCCUGCCUGCUUUUGUCCCACACUGCUGGGGCAGGAUGAUGAAGCCCUGCUGGUCCCAGCCAGUCAUCUCCUGCUGGAAGGCAGAGUCUAGGGGAGAAGAGAAACACCCCCACCCCCACCCCUAUCCCGCACCAGCCCCCUGCCACCAUAGAGAUAGACCAGAGAAAUGUCACUCUUGCGGUCGCACUAGUGUGGAAUUCUCGGGUGUCAAGG
B3: ENSMUSG00000061578.815|Ksr2 (ssRNA)
RNA: GGGAGUUCUACAGUCCGACGAUCGCUUCGAUAUCCGCAUGCUAUGGGACUCUUUUUAUGAGGAACCAGUCCUGUUGAAUCGGGGUGCUCUGUAUUAGUUAUUUUUGUAACUUGUGAUUGUAACCAAAUGCCCGAUAGAAACAGCAUUCUGGCUCACAGUUUCAAAGGGCUCAGUCCAUAGCUGCCUGACUCUGUGUUUCUAGGCCUUUCUUGAGGCAAGUGUUCAUCAUGAUAGUGUGAGGGUGAGGAGGAGUUUCUUCAUGGCAAACAGGAAGCAAAGAGCAAUACAGGAAAAGGUCAGGGGCUCUUGCGGUCGCACUAGUGUGGAAUUCUCGGGUGUCAAGG
B4: ENSMUSG00000061578.1222|Ksr2|31:35;225:229 (ssRNA)
RNA: GGGAGUUCUACAGUCCGACGAUCGCUUCGAUAUCCGCAUGCUAGAAUGAGCCGCUGGGAUAUUGACAUGGAGAACACAUGAUGGAAAAAGCCUCCACACCCAACAUAACUCUCCAGAGAGAUAUUGAAAGUGAUGGGCAGAGAGUCUGACAAUGACCCAGGGGUCAUUGUGAGUCCUAGGCUGAAUCUGUAAUGGGGUCCAAAGUGCAGGAGAGACUGCAUUCACCUUGUUGGUGGGGUGGGGCUUCUUUCAUUACUUUAAGUAUCUCAUACGGCUUGAGGCAUGGGAAACAGCACCUUGUCUCUCUUGCGGUCGCACUAGUGUGGAAUUCUCGGGUGUCAAGG
B5: ENSMUSG00000022095.104|Fam160b2 (ssRNA)
RNA: GGGAGUUCUACAGUCCGACGAUCGCUUCGAUAUCCGCAUGCUAGCUGUUGCAAAAUUCCCAACUGCCUCCUGGCAGAGGCCCAAAGUAUGCUCUGCGCCCAGGCGGGGGCAGCUGCUAACAAGAGCCCUGGCGCAGCUGCAGCCAGGGCAGGCGAGAGCCUUGGAGCUGGGUGCCAGGCUCCAGCUCCAGCUCCAGCUGGUUCCUCUCUGGCGCCUUCUGAACCCGUCUCAGCAAGUCCGAAACACCUGGGCAGAGAGGUCAUUGACCAGGGAUGGGGGCCCUUGCCCUCUGAAUCCUGCCCACUCUUGCGGUCGCACUAGUGUGGAAUUCUCGGGUGUCAAGG
B6: ENSMUSG00000061578.919|Ksr2|82:86 (ssRNA)
RNA: GGGAGUUCUACAGUCCGACGAUCGCUUCGAUAUCCGCAUGCUACAAUUCUACCCAUGACAGACAUGUCCCAUCCAUGAGCCCAGAUAGUCAAAGACUUCAGCACAAGGGUGUUUAGAGUAGGCACACACGAAGUAUCAAUAAGGUUAUUGAGAUGAGGAUUUAGAAAGAUCCAUGUAUAAAAGGUCUAGAAGGAUGAAGAUCUAAAACAAGAAGACUGCAUGUUAACGCUCCUGCCACUGUUGCCCCUUCCUUUACCCUUGGCAGACAUUGCUAAUCAAUCUCAGCACAGUUUCCAACCACAGCUCUUGCGGUCGCACUAGUGUGGAAUUCUCGGGUGUCAAGG
B7: ENSMUSG00000061578.806|Ksr2 (ssRNA)
RNA: GGGAGUUCUACAGUCCGACGAUCGCUUCGAUAUCCGCAUGCUACCUCUCUCCAAUCUUUACCUUUGCCUCUACUAGAUGAUCUUGCAUCUGUCUUUGUGGGACUCUUUUUAUGAGGAACCAGUCCUGUUGAAUCGGGGUGCUCUGUAUUAGUUAUUUUUGUAACUUGUGAUUGUAACCAAAUGCCCGAUAGAAACAGCAUUCUGGCUCACAGUUUCAAAGGGCUCAGUCCAUAGCUGCCUGACUCUGUGUUUCUAGGCCUUUCUUGAGGCAAGUGUUCAUCAUGAUAGUGUGAGGGUGAGGAGCUCUUGCGGUCGCACUAGUGUGGAAUUCUCGGGUGUCAAGG
B8: ENSMUSG00000043670.134|Diras1 (ssRNA)
RNA: GGGAGUUCUACAGUCCGACGAUCGCUUCGAUAUCCGCAUGCUACCUGGCCACCCCGAGUACCACCUCUGGAAUAGCAGACGCCCACAGCACAAGCCCAGGACUGUCCCUUCAGGGGAGGCACACUGGAACCCUGAACUUGGAGUGUGGAGUGGCUGCCUGGACACUGCCCACCUGGACACCAGCCUUCUGCUGAGAUAGAGACCUUGGCACAGUGGCACCUCGACAGCCACCCCGACUGGGGGUUUGGGGUGCUGAGGGUGGGGUGCCCAGCUGAGAGUCUAUCAGCAAAGUCCCUGUGUGCGCUCUUGCGGUCGCACUAGUGUGGAAUUCUCGGGUGUCAAGG
B9: ENSMUSG00000058297.456|Spock2|123:127 (ssRNA)
RNA: GGGAGUUCUACAGUCCGACGAUCGCUUCGAUAUCCGCAUGCUAUCACACAGGUCAGAUUAUUGUCGGUCCUGCGGGCCUCAUCCUUGAAUAAGCUGCCUGCCCAGUUCCUCCAUCCGUGUUCCUGCCUGCUCCCGUUCCCUUGUUGCGGGCAGGAGAGGUAGGGCACACAUGGAAAGAGUUCAACCAAAUUACGGCAGCACCACAUCUUGCCGAGCCCUGGAGCUGCCCUACUAAGAGCCUCCUUAGCCCUGGGUGCUGGGAAGGAUGGUGUACGUUGGGGAAGUUUGAGGUUGGAGAGAGUACUCUUGCGGUCGCACUAGUGUGGAAUUCUCGGGUGUCAAGG
B10: ENSMUSG00000043670.205|Diras1 (ssRNA)
RNA: GGGAGUUCUACAGUCCGACGAUCGCUUCGAUAUCCGCAUGCUACACCCAGAUGAGGGUGACUUAGAAUUCUGUGUUUAUGUGCCUGUGUGUGUGGAUGGGUGUGUGUCUGUCUUGGGAUGGGGUGUUCUUGCACCACUUUGUGUUCUUAGUGAGACCACAGUGUAAGUGGCCGUGUGUGUGUGUGGGGGGGGGCACCUAGACAUUGUGGUGUGUCUGUAUGGCUCUGUGUUUUCAGGGGUGGGUGACACAGGCCUGUCUGAUGAGCACCAGGUCUGUUCCAGGCUGUGGCAAGCUGGCUCCUGCUCUUGCGGUCGCACUAGUGUGGAAUUCUCGGGUGUCAAGG

Biological target: TDP-43 (Homo sapiens, UniProt Q13148 1-414)
Sequence (Q13148 whole entry): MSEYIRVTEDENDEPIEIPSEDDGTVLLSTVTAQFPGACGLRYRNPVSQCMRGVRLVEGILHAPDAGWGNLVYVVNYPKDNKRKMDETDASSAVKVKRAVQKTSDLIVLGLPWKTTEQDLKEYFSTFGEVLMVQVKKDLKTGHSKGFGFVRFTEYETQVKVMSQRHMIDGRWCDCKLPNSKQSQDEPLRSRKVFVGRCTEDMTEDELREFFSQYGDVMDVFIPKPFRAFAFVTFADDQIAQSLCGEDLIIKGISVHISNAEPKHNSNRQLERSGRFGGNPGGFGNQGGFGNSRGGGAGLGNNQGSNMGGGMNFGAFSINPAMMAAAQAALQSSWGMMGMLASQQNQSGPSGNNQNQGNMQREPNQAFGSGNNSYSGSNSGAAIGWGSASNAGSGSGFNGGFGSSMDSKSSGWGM
Test: RNA Bind-n-Seq with designed 260-mer pool; 25 mM Tris-HCl, 150 mM KCl, 3 mM MgCl2, BSA (printed 500 mg/mL), 20 units/mL SUPERase IN; pH not stated; 500 nM RNA pool, 1 h, 4 C; TDP-43 5, 50, 500 nM; high values mean tight binding
Conditions: protein: recombinant; tags: SBP (GST cleaved off with PreScission; pGEX-GST-SBP)
Outline: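 Streptavidin beads captured recombinant SBP-tagged TDP-43 at 5, 50 or 500 nM, and the beads were incubated for 1 h at 4 °C with 500 nM of an in vitro-transcribed pool of 260-nt 3′ UTR oligos in 25 mM Tris-HCl, 150 mM KCl, 3 mM MgCl2, BSA and SUPERase IN. After washing, bound RNA was eluted with biotin, reverse transcribed, PCR-amplified and sequenced. Binding is reported as R, the mapped-read-normalized abundance of each oligo in the bound sample divided by its abundance in the input. Two independent protein batches served as duplicates.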

Row | Binder | binding signal
1 | B1 | 1.01 R (bound/input frequency ratio)
2 | B2 | 1.85 R (bound/input frequency ratio)
3 | B3 | 2.37 R (bound/input frequency ratio)
4 | B4 | 0.49 R (bound/input frequency ratio)
5 | B5 | 0.438 R (bound/input frequency ratio)
6 | B6 | 0.397 R (bound/input frequency ratio)
7 | B7 | 0.325 R (bound/input frequency ratio)
8 | B8 | 0.868 R (bound/input frequency ratio)
9 | B9 | 0.829 R (bound/input frequency ratio)
10 | B10 | 7.36 R (bound/input frequency ratio)
